CD40 NFkB inh – CD40 pathway inhibition in BL2 cells. BL2 NF-kB luciferase reporter, CD40L-induced, 4 h. actives 0.94% (n = 83,000). inhibition, % at 10 µM. AID 1053188;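 active = mean inhibition of at least 50% with a set share of replicates also reaching that level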
Each line names hits and unclear results; the compound was inactive in the other large screens; [ ] = dose if it differs, or a comment. The entries come from a sample that favours hits as a whole.

O=C(Cc1ccccn1)N1CCCCN2[C@H](CO)[C@H](c3ccc(Br)cc3)[C@@H]2C1	none
CC(=O)N1C2CN(C)CC1C2c1ccc(Br)cc1 (stereo not given)	none
NC(=O)c1c(Br)n(C2OC(CO)C(O)C2O)c2ncnc(N)c12 (stereo not given)	CD40 NFkB inh 56
COC(=O)[C@@H]1[C@@H](CO)[C@@H]2Cn3c(ccc(-c4cncnc4)c3=O)[C@H]1N2S(=O)(=O)c1ccccc1C	none
C/C=C/c1ccc([C@@H]2[C@@H](CO)N3CCCCN(C(=O)Cc4cccnc4)C[C@@H]23)cc1	none
CC(C)NC(C)C(=O)c1ccc2ccccc2c1 (stereo not given)	none
COc1ccc(OC(=O)N(C)C[C@H]2OCc3ccccc3-c3c(n(C)c4ccccc34)C(=O)N([C@H](C)CO)C[C@@H]2C)cc1	none
O=C(Cc1ccncc1)N1CCCCN2[C@@H](CO)[C@@H](c3ccc(C#Cc4ccccc4F)cc3)[C@@H]2C1	none
C=CCN1[C@@H]2CN(C(=O)NC(C)C)C[C@H]1C2c1ccccc1 (stereo not given in full)	none
O=C1Nc2cc(Cl)c(Cl)cc2N2CCNCC12 (stereo not given)	none
CS(=O)(=O)N1C[C@@H]2C(c3ccccc3)[C@H](C1)N2CC1CC1 (stereo not given in full)	none
COC(=O)[C@@H]1[C@@H](CO)[C@@H]2Cn3c(cccc3=O)[C@H]1N2C(=O)C1CC1	none
COc1cc(C2c3cc4c(cc3CC3COC(=O)C32)OCO4)cc(OC)c1O (stereo not given)	none
CS(=O)(=O)N1CC2NC(C1)C2c1ccc(Br)cc1 (stereo not given)	none
CC(=O)N1C[C@@H]2N[C@H](C1)C2c1ccc(Br)cc1 (stereo not given in full)	none
Cc1ccc(OC(=O)N(C)C[C@@H]2OCc3ccccc3-c3c(n(C)c4ccccc34)C(=O)N([C@H](C)CO)C[C@@H]2C)cc1	none
O=C(O)[C@@H]1[C@@H](CO)[C@@H]2Cn3c(ccc(-c4ccncc4)c3=O)[C@H]1N2C(=O)C1CCCCC1	none
CN(C(=O)Cc1ccccc1)C(CN1CCCC1)c1ccccc1 (stereo not given)	none
CC1CC(C)(O)CC(C(O)CC2CC(=O)NC(=O)C2)C1=O (stereo not given)	CD40 NFkB inh 96
O=C(C1CC1)N1C[C@@H]2N[C@H](C1)C2c1ccc(-c2cncnc2)cc1 (stereo not given in full)	none
OC[C@@H]1Nc2ccc(C#Cc3cccnc3)cc2[C@@H]2NCC[C@H]12	none
CC1=C[C@H]2[C@]3(O)[C@H](C)[C@@H](O)[C@@]4(O)[C@H]([C@@H]3C=C(CO)C[C@]2(O)C1=O)C4(C)C	none
COC(=O)[C@@H]1[C@@H](CO)[C@@H]2Cn3c(ccc(-c4ccccc4F)c3=O)[C@H]1N2C(C)=O	none
C/C=C/c1ccc(C2[C@@H]3CN(C(=O)CN(C)C)C[C@H]2N3)cc1 (stereo not given in full)	none
COC(=O)[C@H]1[C@H](CO)[C@H]2Cn3c(ccc(-c4cccc(F)c4)c3=O)[C@@H]1N2Cc1cccnc1	none
C[C@H](CO)N1C[C@H](C)[C@@H](CN(C)C(=O)Oc2cccc3ccccc23)OCc2cnnn2CCCC1=O	none
Cn1ncnc2c(=O)n(C)c(=O)nc1-2	CD40 NFkB inh 86.0
O=C(Cc1ccccn1)N1CCCCN2[C@H](CO)[C@H](c3ccc(-c4ccccc4F)cc3)[C@H]2C1	none
CC1CCOC(=O)C=CC=CC(=O)OC2CC3OC4C5OC5(C)C(O)CC4(COC(=O)C1O)C2(C)C31CO1 (stereo not given)	CD40 NFkB inh 95
COC(=O)[C@H]1[C@H](CO)[C@H]2Cn3c(cccc3=O)[C@@H]1N2CCc1ccccc1	none
CN(C)CC#Cc1ccc([C@@H]2[C@@H](CO)N3CCCCN(C(=O)Cc4ccccn4)C[C@H]23)cc1	none
COc1ccc(CC2C(=O)NC(C)C(=O)N(C)C3C(=O)N(C)C(Cc4ccc(O)c(c4)Oc4ccc(cc4)C3O)C(=O)NC(C)C(=O)NC(C)C(=O)N2C)cc1 (stereo not given)	CD40 NFkB inh 124
O=C(Cc1ccccc1)N1CCCCN2[C@@H](CO)[C@H](c3ccc(C#Cc4ccccc4)cc3)[C@@H]2C1	none
OCC1OC(n2cnc3cc(Cl)c(Cl)cc32)C(O)C1O (stereo not given)	CD40 NFkB inh 47
O=C(O)[C@H]1[C@H](CO)[C@H]2Cn3c(ccc(-c4ccc(F)cc4)c3=O)[C@@H]1N2CC1CCCCC1	none
CCCNC(=O)N1[C@@H]2Cn3c(ccc(-c4ccccc4OC)c3=O)[C@H]1[C@@H](C(=O)OC)[C@@H]2CO	none
CC1=CC2OC3CC4OC(=O)C=CC=CC(C(C)O)OCC(O)C5(C)OC5C(=O)OCC2(CC1O)C4(C)C31CO1 (stereo not given)	CD40 NFkB inh 86
O=C([C@H]1N[C@H]2c3cccc(=O)n3C[C@H]2[C@@H]1CO)N1CCCCC1	none
c1cc(-c2ccc(C3[C@H]4CNC[C@@H]3N4CC3CC3)cc2)ccn1 (stereo not given in full)	none
C[C@H](CO)N1C[C@H](C)[C@H](CN(C)C(=O)Oc2ccccc2)OCc2ccccc2-c2c(n(C)c3ccccc23)C1=O	none
COC(=O)[C@@H]1[C@@H](CO)[C@@H]2Cn3c(ccc(-c4cccc(C(=O)N(C)C)c4)c3=O)[C@H]1N2CC1CC1	none
Cc1ccc(OC(=O)N(C)C[C@H]2OCc3ccccc3-c3c(n(C)c4ccccc34)C(=O)N([C@@H](C)CO)C[C@H]2C)cc1	none
COC(=O)[C@H]1[C@H](CO)[C@H]2Cn3c(ccc(-c4cccc(F)c4)c3=O)[C@@H]1N2C(=O)CC1CC1	none
COc1ccc2[nH]c3c(c2c1)CCN=C3C	CD40 NFkB inh 58
CCN(CCCl)c1cc(CN(C)C)cc(NC(=O)c2ccc(C(=O)Nc3cc(CN(C)C)cc(N(CC)CCCl)c3)cc2)c1	CD40 NFkB inh 108
O=C(Cc1cccnc1)N1CCCCN2[C@H](C1)[C@H](c1ccc(C#CC3(O)CCCC3)cc1)[C@@H]2CO	none
COC(=O)[C@H]1[C@H](CO)[C@H]2Cn3c(ccc(-c4ccccc4F)c3=O)[C@@H]1N2Cc1cccnc1	none
N#Cc1ccc(-c2ccc([C@H]3[C@H]4CN(C(=O)Cc5ccccc5)CCCCN4[C@H]3CO)cc2)cc1	none
COP(=S)(OC)SCN1C(=O)c2ccccc2C1=O	CD40 NFkB inh 32.1
CC(=O)N1C[C@@H]2N[C@H](C1)C2c1ccccc1 (stereo not given in full)	none
CC1=C(O)C(=O)C=C2C1=CC=C1C2(C)CCC2(C)C3CC(C)(C(=O)O)CCC3(C)CCC12C (stereo not given)	CD40 NFkB inh 109.7
CN1[C@@H]2CN(S(C)(=O)=O)C[C@H]1C2c1ccccc1 (stereo not given in full)	none
C=CCN1[C@@H]2CN(CC(F)(F)F)C[C@H]1C2c1ccc(Br)cc1 (stereo not given in full)	none
CCC(=O)N1[C@@H]2Cn3c(ccc(C4=CCCC4)c3=O)[C@H]1[C@@H](C(=O)OC)[C@@H]2CO	none
CC(C)NC(=O)N1[C@@H]2Cn3c(ccc(-c4cccc(C(=O)N(C)C)c4)c3=O)[C@H]1[C@@H](C(=O)O)[C@@H]2CO	none
COC(=O)[C@H]1[C@H](CO)[C@H]2Cn3c(ccc(-c4ccccc4)c3=O)[C@@H]1N2S(=O)(=O)c1ccccc1C	none
COC(=O)[C@H]1[C@H](CO)[C@H]2Cn3c(ccc(-c4cccc(C(=O)N(C)C)c4)c3=O)[C@@H]1N2C(=O)NC(C)C	none
CC12CCC3C(CCC4(O)CC(O)CCC34C=NO)C1(O)CCC2C1=COC(=O)C1 (stereo not given)	CD40 NFkB inh 56.0
O=C1NC2C(=CC(O)C(O)C2O)c2cc3c(c(O)c21)OCO3 (stereo not given)	CD40 NFkB inh 107.5

High-throughput results deposited in PubChem by Broad Institute.
